# Compound activity: PubChem BioAssay, several laboratories
# Cav3 T inh = blocks human Cav3.2 T-type calcium channel; O95180; Cav3.2-expressing cells, Fluo-4 calcium fluorescence FDSS; active compounds read low; B-score at 10 µM; 100,000 compounds, 4% hits; AID 449739;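 active = single-dose well whose peak fluorescence ratio is a statistical outlier from its plate by either plate-standardised score or position-corrected B-score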
# Target sequence (O95180 whole entry, looked up): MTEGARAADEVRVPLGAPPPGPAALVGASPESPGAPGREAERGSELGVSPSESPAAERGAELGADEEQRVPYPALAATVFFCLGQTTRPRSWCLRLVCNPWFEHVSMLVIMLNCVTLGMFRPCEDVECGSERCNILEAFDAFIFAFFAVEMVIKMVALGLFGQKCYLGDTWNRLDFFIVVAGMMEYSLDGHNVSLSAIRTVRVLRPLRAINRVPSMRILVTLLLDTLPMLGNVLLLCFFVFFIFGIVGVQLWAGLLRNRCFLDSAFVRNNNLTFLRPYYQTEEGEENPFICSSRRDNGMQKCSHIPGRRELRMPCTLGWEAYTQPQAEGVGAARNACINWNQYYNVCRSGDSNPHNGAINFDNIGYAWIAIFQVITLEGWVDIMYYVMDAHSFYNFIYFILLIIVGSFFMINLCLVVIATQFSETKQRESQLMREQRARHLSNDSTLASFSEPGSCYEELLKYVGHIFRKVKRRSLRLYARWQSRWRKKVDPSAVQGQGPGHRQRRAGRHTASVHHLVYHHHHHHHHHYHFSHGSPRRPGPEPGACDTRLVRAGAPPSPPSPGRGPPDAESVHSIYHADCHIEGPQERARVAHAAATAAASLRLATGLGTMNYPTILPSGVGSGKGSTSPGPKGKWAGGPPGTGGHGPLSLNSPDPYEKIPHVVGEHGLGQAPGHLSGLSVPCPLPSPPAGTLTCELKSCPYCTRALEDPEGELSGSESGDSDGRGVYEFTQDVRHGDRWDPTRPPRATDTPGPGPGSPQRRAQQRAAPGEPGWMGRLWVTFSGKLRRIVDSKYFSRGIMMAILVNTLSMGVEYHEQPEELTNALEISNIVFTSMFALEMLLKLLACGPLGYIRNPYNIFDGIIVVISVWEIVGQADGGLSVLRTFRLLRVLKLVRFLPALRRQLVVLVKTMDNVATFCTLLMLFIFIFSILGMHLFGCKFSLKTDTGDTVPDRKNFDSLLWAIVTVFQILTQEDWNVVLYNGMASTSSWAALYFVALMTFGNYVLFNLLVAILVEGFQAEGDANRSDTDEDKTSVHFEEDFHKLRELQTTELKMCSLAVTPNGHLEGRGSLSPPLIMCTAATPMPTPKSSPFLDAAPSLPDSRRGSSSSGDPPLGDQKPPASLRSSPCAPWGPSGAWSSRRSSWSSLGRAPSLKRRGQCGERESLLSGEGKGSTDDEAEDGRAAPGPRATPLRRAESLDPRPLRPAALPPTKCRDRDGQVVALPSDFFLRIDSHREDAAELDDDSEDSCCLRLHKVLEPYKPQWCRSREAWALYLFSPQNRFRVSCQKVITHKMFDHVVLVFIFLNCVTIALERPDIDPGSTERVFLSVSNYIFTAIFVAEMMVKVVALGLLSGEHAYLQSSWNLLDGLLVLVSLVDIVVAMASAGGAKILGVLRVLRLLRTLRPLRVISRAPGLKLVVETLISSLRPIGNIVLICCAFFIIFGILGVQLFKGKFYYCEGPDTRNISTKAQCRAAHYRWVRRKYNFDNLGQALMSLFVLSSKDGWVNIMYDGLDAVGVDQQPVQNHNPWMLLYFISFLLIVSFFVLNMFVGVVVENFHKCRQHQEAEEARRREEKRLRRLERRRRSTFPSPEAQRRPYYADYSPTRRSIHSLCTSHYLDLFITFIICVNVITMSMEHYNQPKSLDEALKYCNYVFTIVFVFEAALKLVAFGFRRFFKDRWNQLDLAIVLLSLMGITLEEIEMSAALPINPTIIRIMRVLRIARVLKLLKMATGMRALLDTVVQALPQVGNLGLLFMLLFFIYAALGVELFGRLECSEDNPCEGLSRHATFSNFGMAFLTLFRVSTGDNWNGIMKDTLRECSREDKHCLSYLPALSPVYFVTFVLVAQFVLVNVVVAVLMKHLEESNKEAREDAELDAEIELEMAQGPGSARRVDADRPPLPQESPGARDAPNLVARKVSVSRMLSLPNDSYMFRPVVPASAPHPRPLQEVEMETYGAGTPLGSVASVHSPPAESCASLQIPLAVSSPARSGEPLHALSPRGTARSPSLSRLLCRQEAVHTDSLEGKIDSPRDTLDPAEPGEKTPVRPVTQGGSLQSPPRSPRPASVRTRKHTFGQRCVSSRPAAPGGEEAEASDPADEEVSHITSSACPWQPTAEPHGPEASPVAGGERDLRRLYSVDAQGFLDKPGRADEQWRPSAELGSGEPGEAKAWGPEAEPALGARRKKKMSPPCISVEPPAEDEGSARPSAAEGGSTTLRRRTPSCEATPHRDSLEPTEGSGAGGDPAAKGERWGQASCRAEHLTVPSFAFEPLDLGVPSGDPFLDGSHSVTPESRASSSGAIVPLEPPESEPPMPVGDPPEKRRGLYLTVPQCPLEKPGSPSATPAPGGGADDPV
# Ec RNAP inh = inhibitors of Escherichia coli RNA polymerase. AID 559. P0A8V2. 62,000 compounds, 0.2% hits. E. coli RNA polymerase, fluorescence transcription assay. inhibition, %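 (tested at 10 µM)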; in the data active = inhibition above about 20%;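 also: 0% = enzyme without compound and 100% = no enzyme blank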
# CD11b adhes enh = enhancers of human CD11b/CD18 binding to fibrinogen; P05107+P11215; K562 CD11b/CD18 adhesion to fibrinogen, ATPlite luminescence; activation, % at 10 µM; 93,000 compounds, 0.07% hits;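 active = 10 µM primary screen giving 50% or more activity, confirmed by 40% or more on retest at that dose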
# Pyk2 oligo antag = blocks oligomerization of human Pyk2 in cells; Q14289; Q293 cells, Pyk2 FERM NanoBiT luminescence; active compounds read low; z-score (the deposit names both 25 µM and 10 µM); 99,000 compounds, 0.83% hits; AID 1347419;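 active = Z-score of -3 or lower, scaled per plate to the spread of control and sample wells; inactive = z-score above -3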;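 also: negative z-score means lost luminescence so less FERM oligomerization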
# CD11b adhes inh = inhibitors of human CD11b/CD18 binding to fibrinogen; P05107+P11215; K562 CD11b/CD18 adhesion to fibrinogen, ATPlite luminescence; Mn2+ added to activate the integrin; inhibition, % at 10 µM; 93,000 compounds, 0.54% hits; AID 1497;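 active = primary inhibition of 50% or more at 10 µM, then 40% or more on retest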
# An asterisk follows results filed as active; / = no result shown. Compounds with a hit are over-represented: about 4.2% of the library has one in this group of screens.
SMILES,Cav3 T inh,Ec RNAP inh,CD11b adhes enh,Pyk2 oligo antag,CD11b adhes inh
COc1ccc(C(=O)COC(=O)CNS(=O)(=O)c2ccc(C)cc2)cc1,/,/,0,/,3
O=C(NCc1ccccc1)C12CN(Cc3ccccc3)CC1C(c1cccc([N+](=O)[O-])c1)=NO2 (configuration not stated),-3.4*,/,/,/,/
Cc1ccc(OCC(=O)c2c(O)c3ccccc3oc2=O)cc1C,-8.3*,/,/,1.5,/
COc1ccc(OCCCC(=O)Nc2cccc([N+](=O)[O-])c2C)cc1,/,/,8,/,1
CNC(=O)/C(=C\c1ccc([N+](=O)[O-])cc1)NC(C)=O,/,/,-4,0.51,-9
Cc1cccc(NC(=S)NNC(=O)c2csc(C(C)C)c2)c1,-5.5*,/,/,-0.72,/
C/C(=N\NC(=O)c1nn(C)c(C)c1Br)c1ccc(NC(=O)c2ccccc2F)cc1,/,/,44,1.1,6
CCOC(=O)c1nn(-c2cccc(Cl)c2)c(C)c1C(C)=O,0.79,/,-1,-0.2,7
CCCOCCOC(=O)c1[nH]c2c(c1C)C(=O)CC(c1cc(OC)ccc1OC)C2 (configuration not stated),-5.3*,-1,/,/,/
Cc1c(NC(=O)OCCNC(=O)COc2c(Cl)cccc2Cl)sc(=S)n1C,0.1,/,/,0.13,/
CCC1=C[C@H]2CN(C1)Cc1c([nH]c3ccccc13)[C@@](C(=O)OC)(c1cc3c(cc1OC)N(C)[C@H]1[C@@](O)(C(=O)OC)[C@H](OC(C)=O)[C@]4(CC)C=CCN5CC[C@]31[C@@H]54)C2,-0.66,/,/,/,/
Cc1ccc(NC(=O)c2cc(S(=O)(=O)N3CCCCC3)cs2)cc1,-4.8*,/,-4,-0.63,44
O=C(NCc1nc2ccccc2[nH]1)c1ccco1,1.4,25*,16,1.4,-23
CCOc1ccc(OCCSc2nnnn2-c2ccccc2)cc1,-2.6,/,-2,-4.1*,28
CC(C)CC(C(=O)NCC1CCCO1)N(C(=O)Cn1nnc(-c2ccc(F)cc2)n1)c1ccccc1F (configuration not stated),-3.4*,/,/,-0.69,/
N#Cc1c(NC(=O)COC(=O)C2CC3C=CC2C3)oc(-c2ccccc2)c1-c1ccccc1 (configuration not stated),-6*,6,-2,-1.5,71
C=CCn1c(COc2ccccc2)nnc1SCC(=O)Nc1ccc2c(c1)OCCO2,-0.7,/,-3,0.63,-29
CC(C)(C)NC(=O)C(c1ccco1)N(C(=O)Cn1nnc(-c2ccc(F)cc2)n1)c1ccccc1F (configuration not stated),-5*,5,3,-1.4,-33
CC1=C(C(=O)Nc2ccccc2)C(c2ccc(C(C)C)cc2)N2C(=O)CSC2=N1 (configuration not stated),-1.7,/,-4,0.42,-4
Cc1cc(C)c2c(c1)NC(c1cc3c(cc1Br)OCO3)C1CC=CC21 (configuration not stated),/,/,24,/,-13
CNC(=S)N1N=C(c2ccc(C)cc2)CC1c1ccc(Cl)cc1 (configuration not stated),-6.2*,/,-6,-1.6,4
COc1ccc(Br)cc1/C=N/NC(=O)CNC(=O)/C=C/c1ccccc1,-7.6*,/,10,-0.56,1
Cc1cccc(C(=O)NNC2=C(C(=O)C(F)(F)F)CCC2)c1O,-8*,/,-7,0.36,96*
C#Cc1ccc([C@@H]2C=C(C(=O)NCc3ccccc3)O[C@H](OCCCCO)C2)cc1,-0.47,/,/,/,/
Cc1ccc(Cn2ccc(NC(=O)CCSc3nc(-c4ccco4)cc(C(F)(F)F)n3)n2)cc1,-9*,2,-1,1.1,19
SMILES,Cav3 T inh,Ec RNAP inh,CD11b adhes enh,Pyk2 oligo antag,CD11b adhes inh
O=C(Nc1ccccc1N1CCOCC1)C1Cc2ccccc2CN1C(=O)c1ccco1 (configuration not stated),-0.22,/,1,-0.83,-4
CN(C)c1ccc(-c2nn3c(-c4ccccc4Cl)nnc3s2)cc1,-0.61,-1,/,-0.57,/
O=C(O)CCc1nc2ccccc2n(CCc2ccccc2)c1=O,2,-1,-1,-0.38,-6
COc1cc2c(cc1OC)C(c1cccc([N+](=O)[O-])c1)N(C(=O)c1ccc(F)cc1)CC2 (configuration not stated),-5.3*,/,/,-0.97,/
O=C(NC1CCCC1)C(c1c[nH]c2ccccc12)N(C(=O)Cn1nnc(-c2ccc(Cl)cc2)n1)c1ccccc1 (configuration not stated),-4.6,/,/,-2.4,/
O=C(CN1CCCc2ccccc21)N/N=C/c1c(O)ccc2ccccc12,/,/,-9,/,8
O=C(NNC(=S)NC(=O)C12CC3CC(CC(C3)C1)C2)c1ccncc1,-4.3*,/,2,-0.86,28
O=C(NCc1ccc(C(F)(F)F)cc1)C1CC(c2cccc(F)c2)=NO1 (configuration not stated),-2.7*,/,/,/,/
O=C(NC12CC3CC(CC(C3)C1)C2)N1CCN(S(=O)(=O)c2ccc(Cl)cc2)CC1,-7*,11,-4,4.8,-18
COC(=O)C1=C(N)Oc2cc(C)n(CC3CCCO3)c(=O)c2C1c1ccc(Cl)cc1 (configuration not stated),-3.1*,8,-1,-2.1,2
O=C1c2ccccc2S(=O)(=O)c2cc(N3CCc4ccccc4C3)ccc21,-0.38,/,/,/,/
CCOC(=O)COc1ccc(S(=O)(=O)NCc2ccncc2)cc1,-5.3*,7,-9,-0.54,80
CCCCNC(=O)Cn1c(=O)oc2cc(S(=O)(=O)N3CC(C)CC(C)C3)ccc21 (configuration not stated),-0.19,/,6,/,-3
Fc1ccc(NCc2nnc(SCc3nnc(-c4ccccc4)o3)n2Cc2ccccc2)cc1,-8.3*,/,-1,0.45,20
Cc1cccc(C)c1NC(=O)C(c1ccc([N+](=O)[O-])cc1)N1CCCCC1 (configuration not stated),-5.6*,/,6,-0.62,-15
CCOC(=O)c1oc2ccccc2c1NC(=O)c1ccccc1OC,-4.7*,4,/,-1.1,/
CC(C)Oc1ccc(/C=N/NC(N)=S)cc1,/,/,2,/,9
CN1C(C(=O)NCc2ccc(OC(F)(F)F)cc2)CC2Cn3c(nc4cc5ccccc5cc43)C21 (configuration not stated),-0.88,/,/,/,/
COc1ccc(C(=O)CSc2nnc(NC(=O)C3CC(=O)N(c4ccccc4)C3)s2)cc1 (configuration not stated),/,/,57,-0.54,-6
CCOC(=O)c1sc(NC(=O)CSc2nc3c(c(=O)n2-c2ccc(C)cc2)SCC3)c(C(=O)OCC)c1C,0.29,/,/,/,/
CCC(=O)N1CCN(c2ccccc2NC(=O)Cc2ccccc2)CC1,-5*,15,4,0.34,17
CCNC(=S)N(Cc1ccc2c(c1)OCO2)C1CC(=O)N(c2ccc(OC)cc2)C1=O (configuration not stated),-2.3,/,1,-0.59,-10
Cc1ccc2c(nc3s/c(=C/c4cccs4)c(=O)n32)c1C,/,/,33,0.81,15
CCOC(=O)C1=C(C)N(CCCC(=O)O)C(=O)NC1C(CC)CC (configuration not stated),0.33,/,/,/,/
Cc1nn(-c2ccccc2)c(Cl)c1/C=C1\SC(=S)NC1=O,-4.5*,/,-10,-2.3,101*
CCOC(=O)c1c(NC(=O)CSc2nnc3c(Cl)cc(Cl)cn23)sc2c1CCC2,/,/,24,/,9
Cc1ccc(COc2ccc(Br)cc2/C=N/O)cc1,0.082,/,0,-2.2,-6
c1ccc(Cn2c(NCc3ccco3)nc3ccccc32)cc1,-1.9,4,4,0.08,-11
Cc1ccc(-c2nnn(CC(=O)N(CC(=O)NCC3CCCO3)c3ccccc3)n2)o1 (configuration not stated),-0.012,10,6,-0.21,-17
CC(C)CCNC(=O)c1c(CSc2ccc(Cl)cc2)noc1C(=O)NCc1ccccc1,0.034,/,/,/,/
